DT40 TDP1 no CPT – qHTS for Inhibitors of human tyrosyl-DNA phosphodiesterase 1 (TDP1): qHTS in cells in absence of CPT. DT40 Tdp1-/- hTDP1 cells, no CPT, ATP luminescence, 48 h. Potency, µM (titrated, usually from 46.2 µM), without a hit: at the highest dose activity change, negative = growth inhibition, most hits filed as inhibitors. 15% of 420,000 active; note: nearly all actives have a fitted effect of over 55% in size
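Seeded 400 DT40-hTDP1 cells/well (vehicle DMSO, no 20 nM CPT); pinned compounds; ≥48 hr at 37 °C; CellTiter-Glo luminescence as viability measure.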
ELG1 repair inh – qHTS screen for small molecules that inhibit ELG1-dependent DNA repair in human embryonic kidney (HEK293T) cells expressing luciferase-tagged ELG1; HEK293T ELG1-luciferase reporter, luminescence, 16 h; DNA damage induced by 5-fluorouridine; Potency, µM (highest dose often 46.1 µM), inactives show top-dose activity change, negative = inhibition, usual class: inhibitors; 2.3% of 330,000 active; AID 504467, 2011; note: nearly all actives have a fitted effect of over 55% in size
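Luminescence from the luciferase reporter, measured 30 min after ONE-Glo reagent at room temperature, was the read-out. Beforehand, 2,000 cells per well were exposed for 16 hr at 37 °C to 5-fluorouridine together with compound or vehicle.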
12-LOX inh – Primary qHTS assay for inhibitors of human arachidonate 12S-lipoxygenase (ALOX12): Round 2; purified 12hLO, xylenol orange hydroperoxide absorbance; Potency, µM (highest dose often 108 µM), for the others: at the top dose activity change, negative = inhibition, most hits filed as inhibitors; 1.1% of 580,000 active
Target sequence (P18054 whole entry, looked up): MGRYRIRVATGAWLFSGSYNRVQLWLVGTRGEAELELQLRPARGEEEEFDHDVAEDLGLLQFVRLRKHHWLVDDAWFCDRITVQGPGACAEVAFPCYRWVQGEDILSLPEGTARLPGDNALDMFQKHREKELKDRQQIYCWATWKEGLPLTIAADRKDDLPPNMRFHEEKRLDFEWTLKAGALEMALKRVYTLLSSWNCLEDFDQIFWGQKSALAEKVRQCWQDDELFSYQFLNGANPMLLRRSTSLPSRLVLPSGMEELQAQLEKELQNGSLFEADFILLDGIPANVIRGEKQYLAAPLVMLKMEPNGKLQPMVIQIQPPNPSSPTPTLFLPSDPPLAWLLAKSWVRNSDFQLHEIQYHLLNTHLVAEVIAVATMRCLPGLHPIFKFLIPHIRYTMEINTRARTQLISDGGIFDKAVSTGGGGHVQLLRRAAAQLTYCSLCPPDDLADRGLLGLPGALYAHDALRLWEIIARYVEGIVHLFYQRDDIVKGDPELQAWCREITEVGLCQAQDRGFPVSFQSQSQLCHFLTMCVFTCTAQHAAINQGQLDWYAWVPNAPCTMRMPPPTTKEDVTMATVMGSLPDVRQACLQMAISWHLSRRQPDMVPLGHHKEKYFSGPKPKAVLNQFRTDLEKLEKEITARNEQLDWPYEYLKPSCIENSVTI
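Purified human 12hLO (150 nM final) in 25 mM Hepes, 0.01% Triton X-100, pH 7.0 was preincubated 15 min at room temperature with compound. Then 40 uM arachidonic acid was added, 30 min. Hydroperoxide was read by Fe-XO absorbance ratio 573/405 nm.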
TDP1 cell CPT – qHTS for Inhibitors of human tyrosyl-DNA phosphodiesterase 1 (TDP1): qHTS in cells in presence of CPT. chicken DT40 Tdp1-/-;hTDP1 cells + 20 nM CPT, ATP luminescence, 48 h. Potency, µM (series often up to 46.2 µM), inactives show top-dose activity change, negative = growth inhibition, usual class: inhibitors. 12% of 420,000 active. AID 686979, 2013; note: nearly all actives have a fitted effect of over 55% in size
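Chicken DT40 Tdp1-/- cells stably complemented with human TDP1 were seeded at 400 cells/well in medium containing 20 nM camptothecin, exposed to pin-transferred compounds, and grown at 37 °C for at least 48 hr. Viability was read as ATP luminescence.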
VP16 counter – VP16 counterscreen qHTS for inhibitors of ROR gamma transcriptional activity | Drosophila S2 Gal4-VP16 UAS-luciferase, luminescence, 20 h | Potency, µM (doses to about 53.6 µM), for inactives: at the top dose activity, negative = inhibition, hits mostly inhibitors | 3.5% of 310,000 active | AID 2546, 2010;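 note: Gal4-VP16 expression switched on by copper sulfate through the metallothionein promoter; nearly all actives have a fitted effect of over 50% in size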
RORg inh – qHTS for inhibitors of ROR gamma transcriptional activity | Nuclear receptor ROR-gamma (Mus musculus), P51450 | Drosophila S2 Gal4-RORgamma UAS-luciferase reporter, 20 h | Potency, µM (highest dose often 53.6 µM), for the others: top-dose activity change, negative = inhibition, actives largely listed as inhibitors | 5.4% of 310,000 active | AID 2551, 2010; note: nearly all actives have a fitted effect of over 60% in size
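ROR gamma transcriptional activity was tracked as Gal4-UAS luciferase output in stably transfected Drosophila Schneider cells, with compound added 1 hr before 700 uM copper sulfate induction and a 20 hr ambient-temperature incubation.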
Starred values were filed as active, the others as inactive; ? = inconclusive; / = no result shown; ! = repeats disagree; [ ] = remark or other dose. Most compounds without a hit are left out; they make up all but 15% or so of the library. Calls come from the whole dose curve; as a rule, active = well fitted curve in the direction sought with a large enough effect; inconclusive = small, poorly fitted or top-dose-only effect, or another doubt; inactive = no such curve, though single readings can be large; an effect the other way counts as inactive or inconclusive. % is set by controls: 0 for no effect and ±100 for the full control effect; potency is the fitted concentration of half-maximal effect.

SMILES | DT40 TDP1 no CPT | ELG1 repair inh | 12-LOX inh | TDP1 cell CPT | VP16 counter | RORg inh
O=C1CC(c2ccccc2)N(Cc2ccncc2)CCCN(S(=O)(=O)c2cccc(F)c2)CCN1 (stereo not drawn) | / | / | 9% | / | / | /
O=C(c1cc2ccccc2oc1=O)N(c1ccc(Cl)cc1)C1C=CS(=O)(=O)C1 (stereo not drawn) | ? | -2% | -20% | 16µM* | -12% | -26%
O=S(=O)(c1ccc(Cl)cc1)c1nnn2c1nc(NCc1cccs1)c1sccc12 | 23µM* | / | 0% | ? | / | /
COc1ccc(NC(=O)CCc2nc3ccccc3c(=O)[nH]2)cc1S(=O)(=O)N1CCCCC1 | -26% | 26µM* | 250% | -26% | / | /
C/C(=N\NC(=O)c1ccc(F)cc1)c1ccccn1 | 1µM* | ? | 10% | 0.92µM* | 0.4µM* | 0.25µM*
Cn1c(SCC(=O)N2c3ccccc3CCc3ccccc32)nnc1-c1cc2ccccc2cc1O | 15µM* | -40% | -7% | 16µM* | -11% | 31%
Cc1ccc(NC(=O)c2ccc(-n3nncc3-c3ccccc3)cc2)cc1 | 16µM* | / | / | ? | / | /
O=C(NN=C1CCN(Cc2ccccc2)CC1)c1cc(Br)ccc1O | -16% | 3% | -5% | -17% | ? | 3.5µM*
COc1ccc(NC(=O)N2CCN(c3ccc([N+](=O)[O-])cc3)CC2)cc1 | 2.3µM* | 8% | -7% | 2.3µM* | -1% | -14%
CC(Nc1ccc(N2CCCC2=O)cc1)c1nc(C(C)(C)C)no1 (stereo not drawn) | / | / | 6% | / | / | /
O=C(CN1c2ccccc2Sc2ccccc21)NNC(=S)Nc1ccc(Cl)cc1 | -15% | ? | 14µM* | 0% | ? | 10µM*
C#CCNC(=O)c1cc(-c2ccccc2OC)c2cnn(C)c2n1 | / | / | -1%[6.33 µM] | / | / | /
COC(=O)C1=C(O)/C(=C\c2cc(C)n(-c3ccccc3C)c2C)N=C1C | ? | 9% | ? | 29µM* | ? | ?
Cc1ccc2c(c1)[C@H]1[C@H](CO2)[C@H](c2ccccc2)[C@]2(C)C(=O)Nc3ccc(Br)cc3C(=O)N12 | 16µM* | ? | ? | ? | / | /
Cc1ccc(NS(=O)(=O)c2ccc3c(c2)c(=O)n(C)c(=O)n3C)cc1F | 16µM* | ? | -8% | 15µM* | -3% | 3%
COC[C@@H]1CCCN1c1ccc2c(c1)O[C@@H](COCc1ccccc1)CN([C@H](C)c1ccccc1)S2(=O)=O | 23µM* | / | -2% | ? | / | /
CCN1C(=O)[C@@H]2[C@@H](c3ccc(-c4ccc5c(c4)OCO5)cc3)N3CCCC[C@@]3(C(=O)OC)[C@@H]2C1=O | 21µM* | ? | -12% | 15µM* | / | /
CCNC(=S)NNC(=O)c1cc(-c2cccc(C)c2)nc2ccccc12 | 7.3µM* | ? | ? | 21µM* | 8.9µM* | 3.5µM*
CNc1snc(C)c1C(=O)N(C)CCOc1ccccc1 | / | / | -5% | / | / | /
COc1ccc(CN2CCCC23Cc2ccccc2N([S+](C)(=O)[O-])C3)cc1 (stereo not drawn) | / | / | 3%[6.33 µM] | / | / | /
CC(=Nc1ccc(O)cc1)c1sc2ccccc2c1O | 13µM* | ? | 0% | 15µM* | -11%[0.365 µM] | 19%
CCOc1ncccc1C(=O)NNC(=O)c1csc(N2CCOCC2)n1 | ? | -14% | 15% | 26µM* | / | /
COc1ccc(NC(=O)c2oc3ccccc3c2NC(=O)c2ccc3c(c2)OCO3)cc1 | ? | 9.2µM* | 0% | ? | 20% | 41%
Cc1ccc2c(Cl)cc(Cl)c(OCC(=O)Nc3ccc(C)c(S(=O)(=O)N(C)C)c3)c2n1 | / | -12% | / | / | 7.1µM* | 7.1µM*
CCOC(CNCc1cc(C)c2[nH]c3ccccc3c2c1C)OCC | 12µM* | / | -22% | 16µM* | / | /
SMILES | DT40 TDP1 no CPT | ELG1 repair inh | 12-LOX inh | TDP1 cell CPT | VP16 counter | RORg inh
Cc1cccc(Nc2nc(N)nc(CN3CC[C@@](O)(C4CCC4)[C@H](C)C3)n2)c1 | / | / | 47% | / | / | /
COc1ccc(-c2csc(NC(=O)Cc3ccccc3)n2)cc1OC | 1.6µM* | 6% | 0% | ? | 4% | 5%
COC(=O)[C@@]12C[C@@H](CC(=O)NCc3cccc4ccccc34)C(=O)N(Cc3ccccc3)C1=CCC(C)(C)C2 | ? | / | 1% | ? | / | /
CCC(C)NC(=O)Cn1c(=O)n(CCCCCC(=O)NCc2ccccc2Cl)c(=O)c2sccc21 (stereo not drawn) | ? | / | -15% | ? | / | /
COc1cccc(-c2nc(-c3ccccn3)no2)c1OC | ? | ? | 0%[57.4 µM] | 23µM* | 0% | 0%
COc1ccc(-c2nc3ccc(C)cn3c2NCc2ccc3c(c2)OCO3)cc1 | ? | ? | -6% | -8% | -12% | 25%
O=C(C[n+]1cc(-c2ccc(F)cc2)n2c1CCC2)Nc1nc(-c2ccc(F)cc2)cs1 | ? | 2% | -27% | ? | 2% | 2%
Cc1cccc(N=C2NC(=O)/C(=C/c3cccs3)S2)c1 | ? | ? | -7% | 11% | 13µM* | ?
c1ccc(CC2CCN(c3nnnn3-c3ccccc3)CC2)cc1 | -30% | -5% | -19% | -16% | 2%[0.365 µM] | 28%
O=C(CSc1ncc(-c2ccccc2)n1CC1CCCO1)N1CCCCC1 (stereo not drawn) | -16% | 0% | 0% | -9% | -1% | -2%
CN(Cc1cc2cc(F)ccc2[nH]1)C(=O)C1CCC(=O)N(C2CCCC2)C1 (stereo not drawn) | / | / | -9% | / | / | /
O=C(Nc1cccc(O)c1)c1cc(=O)[nH]c2ccccc12 | / | / | -11% | / | / | /
Cc1cnc(CCNS(=O)(=O)c2cn(C)cn2)n1CC1CC1 | / | / | 82% | / | / | /
Cc1ccc(-c2ncc(C(=O)Nc3cc(F)ccc3F)c(-c3ccncc3)n2)cc1 | / | / | -14% | / | / | /
CCCn1c(=O)c2ccccc2n2c(=S)[nH]nc12 | 14% | 11% | -26% | -18% | -6% | -9%
O[C@@H]1C[C@@H](c2nc(-c3ccc(C(F)(F)F)cc3)no2)N(Cc2cccc(OC(F)(F)F)c2)C1 | / | / | 7% | / | / | /
Cc1ccccc1OCCSc1nc2ccccc2n1CC(O)CO (stereo not drawn) | / | / | 10% | / | / | /
OCCC1CN(c2cc(C(F)(F)F)ccn2)CCN1CC1CCCCC1 (stereo not drawn) | / | / | 45% | / | / | /

From PubChem
